HP1b binding inh: HTS for Inhibitors of HP1-beta Chromodomain Interactions with Methylated Histone Tails | AlphaScreen HP1-beta / biotin-H3K9me3 peptide binding | Potency, µM (highest dose often 114 µM), without a hit: at the highest dose activity change, negative = inhibition, hits mostly inhibitors | Chromobox protein homolog 1 (Homo sapiens), P83916 | 390,000 tested, 0.56% active; also: nearly all actives have a fitted effect of over 70% in size
Target sequence (P83916 whole entry, looked up): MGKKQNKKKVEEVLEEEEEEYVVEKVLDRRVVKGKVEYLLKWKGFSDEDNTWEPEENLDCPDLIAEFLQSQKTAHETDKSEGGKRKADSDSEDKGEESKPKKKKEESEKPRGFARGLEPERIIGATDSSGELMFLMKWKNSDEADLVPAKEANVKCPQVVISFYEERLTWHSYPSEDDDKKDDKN
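HP1-beta protein (50 nM final) preincubated 30 min at room temperature with biotinylated H3(1-18)K9me3 peptide (50 nM) in PBS pH 7.4, 0.01% Tween-20, then compound added for 30 min. AlphaScreen streptavidin donor/nickel chelate acceptor beads (10 ug/mL final), 30 min dark, luminescence read.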
Sfp inh: qHTS Assay for Inhibitors of Bacillus subtilis Sfp phosphopantetheinyl transferase (PPTase); Biochemical Sfp PPTase activity, qHTS; Potency, µM, for inactives: largest response in the series, negative = inhibition, actives largely listed as inhibitors; 4'-phosphopantetheinyl transferase ffp (Bacillus subtilis), Q9F4F7; AID 1490, 2009; 310,000 tested, 3.5% active;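 also: the enzyme is Sfp with the accession as filed and its product quenches rhodamine fluorescence; 0% = enzyme reaction without inhibitor and -100% = no enzyme wells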
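Fluorescence-quenching assay with 15 nM Sfp, 5 uM rhodamine-CoA and 12.5 uM BHQ-2-labelled ybbR peptide in pH 7.6 Hepes/MgCl2 buffer. Enzyme was pre-incubated with compound for 15 min at room temperature. Rate was taken from the 30-min fluorescence change (525/598 nm).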
PLK1 PBD block: qHTS for Inhibitors of PLK1-PDB (polo-like kinase 1 - polo-box domain): Primary Screen. Serine/threonine-protein kinase PLK1 (Homo sapiens), P53350. Plk1 PBD binding of FITC phosphopeptide, fluorescence polarization. Potency, µM, inactives show max response, negative = inhibition, hits mostly inhibitors. 360,000 tested, 2.8% active; also: series mostly up to about 57 µM; % is scaled to controls: 0 for no effect and ±100 for the full control effect; nearly all actives have a fitted effect of over 65% in size
G9a inh: qHTS Assay for Inhibitors of Histone Lysine Methyltransferase G9a. Potency, µM (highest dose often 102 µM), for inactives: at the top dose activity, negative = inhibition, hits mostly inhibitors. G9a H3K9 monomethylation, AlphaScreen, 2 h. Histone-lysine N-methyltransferase EHMT2 (Homo sapiens), Q96KQ7. 350,000 tested, 8.8% active; also: % is scaled to controls: 0 for no effect and ±100 for the full control effect; nearly all actives have a fitted effect of over 75% in size
Target sequence (Q96KQ7 913-1193 limits assumed): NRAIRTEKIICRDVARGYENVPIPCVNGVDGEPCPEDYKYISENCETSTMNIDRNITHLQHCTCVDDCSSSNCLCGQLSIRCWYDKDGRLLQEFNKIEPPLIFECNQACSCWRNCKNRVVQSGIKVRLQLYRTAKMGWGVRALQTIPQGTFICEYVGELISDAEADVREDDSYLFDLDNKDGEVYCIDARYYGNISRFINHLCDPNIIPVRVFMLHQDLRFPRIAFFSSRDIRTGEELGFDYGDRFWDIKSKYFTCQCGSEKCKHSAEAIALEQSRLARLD
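Methyltransferase reactions run at room temperature for 2 h (20 nM enzyme, 500 nM biotin-H3K9 peptide, 20 uM SAM) after a 15 min compound preincubation; product detected by AlphaScreen beads and anti-H3K9me1 antibody.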
JMJD2A Tudor: qHTS Assay for Inhibitors of JMJD2A-Tudor Domain; AlphaScreen JMJD2A-Tudor / H3K4me3 peptide binding; Potency, µM (top dose mostly 114 µM), for the others: at the highest dose activity change, negative = inhibition, actives largely listed as inhibitors; 390,000 tested, 4.4% active; AID 504339, 2011; also: % is scaled to controls: 0 for no effect and ±100 for the full control effect; nearly all actives have a fitted effect of over 50% in size
BAZ2B inh: qHTS Assay for Inhibitors of BAZ2B; Bromodomain adjacent to zinc finger domain protein 2B (Homo sapiens), Q9UIF8; AlphaScreen BAZ2B-H3K14Ac peptide displacement; Potency, µM (series often up to 114 µM), for the others: at the top dose activity change, negative = inhibition, actives largely listed as inhibitors; 360,000 tested, 4.4% active; also: % is scaled to controls: 0 for no effect and ±100 for the full control effect; nearly all actives have a fitted effect of over 60% in size
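Protein-peptide AlphaScreen: BAZ2B 50 nM, b-H3K14Ac 50 nM, 1x PBS pH 7.4 + 0.01% Tween-20. Preincubation 30 min RT; cpd 30 min RT (top 110 uM); beads 20 min RT, light-protected.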
Numbers without * were called inactive; ? = inconclusive; · = no result given; [ ] = another dose, or the depositor's remark. Most compounds without a hit are left out; they make up all but 12% or so of the library. Calls follow the shape of the dose curve; as a rule, active = well fitted curve in the direction sought with a large enough effect; inconclusive = small, poorly fitted or top-dose-only effect, or another doubt; inactive = no such curve, though single readings can be large; an effect the other way counts as inactive or inconclusive. Potency is read from the fitted curve at half-maximal effect.

SMILES | HP1b binding inh | Sfp inh | PLK1 PBD block | G9a inh | JMJD2A Tudor | BAZ2B inh
CCOc1cc(C(=O)NCc2ccc(-c3nc4ccccc4o3)cc2)cc(OCC)c1OCC | 14% | 1% | -11% | 28µM* | -3% | 1%
Cc1cccc(N(CC(N)=O)C2SC(=O)N(Cc3cccc(C(=O)O)c3)C2=O)c1 (centres undefined) | 25% | · | · | -4%[59 µM] | -12% | 6%
Cc1nn2c(=O)cc(COC(=O)c3ccccc3NC(=O)C(C)Oc3ccccc3)nc2s1 (centres undefined) | 40% | · | · | ? | 6% | -8%
Cc1ccc(N2C(=O)C3C4C=CC(CNC(=S)N5CCN(c6cccc(C)c6)C(C)C5)(O4)C3C2=O)cc1 (centres undefined) | 25µM* | 20µM* | -13% | 2µM* | 18µM* | -2%
O=C(c1cnccn1)N1CCC2(CCCN(Cc3nccs3)C2)CC1 | · | 14% | · | -3%[12.7 µM] | · | ·
CN(c1ccc(C(=O)N2CCN(Cc3ccccc3)CC2)cc1)S(=O)(=O)c1ccc(Cl)cc1 | 7% | 5% | -4% | ? | -27% | -28%
C/C(=N\Nc1nc(C)cc(-c2ccccc2)n1)c1ccc(C)o1 | 18% | 1% | 1% | 15% | -26% | ?
COCCn1c(C)cc(C(=O)COC(=O)c2c(C)nn(Cc3ccccc3)c2C)c1C | ? | -1% | 3% | 79µM* | ? | ?
Cc1cccc(Nc2cc(C)nc3ccccc23)c1 | 40% | 8% | 5% | · | -10% | -6%
COc1ccc(NC(=O)Cn2c(=O)n(CCc3ccccc3)c(=O)c3c4c(sc32)CCCC4)cc1 | 18% | · | · | -6%[59 µM] | -10% | 7%
COc1ccc(OCc2cc(C(=O)N(C)CC3CCCCO3)no2)c(Cl)c1 (centres undefined) | 21% | 6% | -7% | · | -5% | 6%
CC(=O)Nc1ccc(-c2csc(Nc3ccccn3)n2)cc1 | 24% | -27% | -3% | · | -20% | -5%
COc1ccc(-c2n[nH]c(=S)n2-c2ccccc2C)cc1OC | 33% | -20% | -18% | 7.9µM* | 11µM* | -20%
O=S(=O)(c1ccccc1)N1CCC(N2CCN(c3ccccc3)CC2)CC1 | · | 16% | · | -6%[59 µM] | · | 6%
CCOc1ccc(OCCOC(=O)CN2C(=O)NC3(CCCC3)C2=O)cc1 | 5% | · | -8% | 5% | -15% | 13%
c1csc(CNc2ncncc2-c2ccc3c(c2)OCO3)c1 | · | -26% | · | · | · | ·
CC1(C)Cc2c(sc(NC(=O)C(=O)N3CCCC3)c2C#N)CO1 | 4% | ? | ? | 28µM* | ? | -33%
Cc1cc(C=O)c(C)n1-c1ccc(N2CCCCC2)c([N+](=O)[O-])c1 | ? | 18% | -3% | 13µM* | 35µM* | 40µM*
Cc1ccc(CNC(=O)Cn2nc(N3CCN(c4ccccc4)CC3)ccc2=O)cc1 | -5% | · | · | -5%[59 µM] | -31% | ?
Cc1ccc(C(=O)N/C(=C/c2ccco2)C(=O)NCCCn2ccnc2)cc1 | 5% | 4% | 5% | ? | -7% | 32µM*
CCOC(=O)N1CCN(C(=S)NC(=O)c2ccc(Br)cc2)CC1 | 13% | 8% | -5% | 50µM* | -21% | -18%
CC(C)C(NC(=O)c1cccs1)C(=O)NC1CCCCC1 (centres undefined) | 37% | 11% | -3% | · | 0% | 6%
COCCn1nnnc1C(c1cc2cc(C)cc(C)c2[nH]c1=O)N1CCN(c2ccccc2F)CC1 (centres undefined) | 10% | 13µM* | -17% | 3.2µM* | -24% | -4%
COc1cnc(-c2ccccn2)nc1NC(C)C | 16% | 7.1µM* | -8% | 56µM* | 22µM* | 3.2µM*
CCN(CC(=O)NC(=O)NCc1ccco1)Cc1nc2ccccc2c(=O)[nH]1 | 15% | 50µM* | -21% | ? | -27% | -36%
SMILES | HP1b binding inh | Sfp inh | PLK1 PBD block | G9a inh | JMJD2A Tudor | BAZ2B inh
CCCCN(C)CCCNC(=O)c1cc(Nc2ccc(OC)c(OC)c2)nc2ccccc12 | -6% | 3% | 1% | 71µM* | ? | -26%
CCN1CCN(CC(=O)Nc2c(OC)cccc2OC)CC1 | 45µM* | 79µM* | 1% | 40µM* | 5µM* | 18µM*
O=C(c1ccccc1)N1CCN(c2ccc([N+](=O)[O-])c(NCc3cccnc3)c2)CC1 | ? | 21% | -5% | 22%[59 µM] | ? | -31%
COc1ccc2oc(C(=O)Nc3ccc(S(=O)(=O)N(C)C4CCN(C)CC4)cc3)c(C)c2c1 | 13% | -8% | -4% | -49% | -35% | -30%
CCOC(=O)c1c(NC(=S)Nc2ccc(OC)cc2)sc2c1CCC2 | ? | ? | ? | -48%[59 µM] | -9% | ?
CCC(=O)N1CCc2cc(S(=O)(=O)CCC(=O)N3CCN(c4ccccc4Cl)CC3)ccc21 | 7% | · | · | 1%[59 µM] | -7% | ·
CN1CCN(c2ncnc3c2c(-c2ccccc2)cn3-c2ccc(F)cc2)CC1 | -16% | -12% | 0% | 45µM* | ? | ?
CCOc1ccc(N2CC(C(=O)Nc3ccc(S(=O)(=O)N4CCCCC4)cc3)CC2=O)cc1 (centres undefined) | 8% | · | 4% | 40µM* | -24% | 7%
CNc1ccc(Br)cc1C(O)c1ccccc1 (centres undefined) | 13% | 89µM* | -7% | 43%[12.7 µM] | -11% | 20%
Cc1ccc(NC(=O)CS(=O)CC(=O)N(c2ccc(C)cc2)C(C)C(=O)NC2CCCCC2)cc1 (centres undefined) | 41% | -2% | -6% | 18µM* | -3% | 16%
COc1ccccc1Cn1cc(C(=O)c2ccc(C)cc2)c(=O)c2cc(C)ccc21 | 63% | · | · | 4%[59 µM] | -6% | 3%
Cc1cc(C#N)c(C)n1-c1cc(S(=O)(=O)N2CCOCC2)ccc1N1CCCC1 | -63% | 40µM* | 21µM* | 6.3µM* | ? | -37%
Cc1ccc(S(=O)(=O)N2CCOCC2)cc1NC(=O)CSc1ccc(Cl)cc1 | 21% | · | -22% | -4%[59 µM] | -12% | 7%
Cc1ccc(C)c(S(=O)(=O)N2CCN(CC(=O)NC(=O)NCc3ccco3)CC2)c1 | ? | 7% | ? | -33% | 50µM* | -25%
C#CCN1[C@@H]2CCN(C2)c2cc(Br)ccc2S1(=O)=O | 73% | · | -7% | · | 4% | ·
CCOc1cc(/C=N/O)ccc1OCc1ccc([N+](=O)[O-])cc1 | ? | 5% | 24µM* | 20%[59 µM] | -35%[57.1 µM] | -33%
COc1ccc(CCNC(=O)C(=O)Nc2ccc3c(c2)OCO3)cc1OC | 11% | 9% | -9% | -13%[59 µM] | -6% | -3%
COc1cc2nc(Nc3ccc(F)cc3)nc(N)c2cc1OC | 28% | ? | 4% | 79µM* | -19% | -24%
CCOC1=NN(c2ccc(Cl)cc2)C(=O)/C1=C\N(C)C | 29% | 21% | -5% | 56µM* | -14% | -26%
CCn1nc(C)c(/C=C2\CCCC3=C2OC(N)=C(C#N)C3c2c(C)nn(CC)c2C)c1C (centres undefined) | · | 15% | · | 50µM* | · | -8%

Bioassay records: PubChem, National Center for Advancing Translational Sciences (NCATS)
